High-throughput results as filed in PubChem.
This is a sample that favours compounds with a hit; in the whole collection about 2.5% have one here.
IkB sig inh = IkB pathway inhibition in ABC-DLBCL cells. ABC-DLBCL IkBa-CBG/CBR dual luciferase ratio, 4 h; response scale: scaled: untreated 0%, proteasome inhibitor 100%. AID 445. Potency, µM (titrated, usually from 57.1 µM), without a hit: at the top dose IkBa stabilization activation. hit rate 0.04% among 110,000; active means well fitted curve in the direction sought with a large enough effect in the signal ratio, not every such curve was filed as active; inconclusive means small, poorly fitted or top-dose-only effect, or a change in a side signal; the % refers to the signal ratio;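 further: the direction sought is a rising ratio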
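In this assay, an IκBα–CBG68 fusion accumulates when IKK-driven degradation is blocked; native CBR normalizes for cell number. OCI-Ly3 cells were treated 4 h with compound and doxycycline, then green and red light read after Chroma-Glo addition.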
Caspase-1 inhib = blocks human caspase-1 allosterically or competitively | hit rate 0.03% among 75,000 | Caspase-1 enzyme, Ac-WEHD-AFC fluorogenic rate | P29466 | AID 900 | Potency, µM (top dose mostly 57.5 µM), for the others: at the highest dose activity change, negative = inhibition, usual class: inhibitors;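 further: plate controls were vehicle for no effect and no substrate for full effect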
p53ts 39C tox = p53ts cell cytotoxicity, nonpermissive temperature; H1299-p53A138V viability at 39C, ATP luminescence, 24 h; Potency, µM (doses to about 46.1 µM), for inactives: top-dose activity change, negative = cell killing, most hits filed as cytotoxic; hit rate 1.5% among 130,000; further: on the % scale 0 is the no-effect control and ±100 the full control effect; nearly all actives have a fitted effect of over 55% in size
Luciferase inh = blocks Photinus pyralis firefly luciferase activity. P08659. hit rate 2.2% among 72,000. purified firefly luciferase, luminescence, 8 min. Potency, µM (doses to about 57.1 µM), for inactives: at the highest dose activity change, negative = inhibition, hits mostly inhibitors. AID 411; further: on the % scale 0 is the no-effect control and ±100 the full control effect; nearly all actives have a fitted effect of over 40% in size
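Here, luciferase activity is measured as luminescence following an 8 min room-temperature reaction at 10 uM ATP, pH 7.2. Every library sample is titrated.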
Caspase-7 inhib = blocks human caspase-7 allosterically or competitively | P55210 | recombinant caspase-7, Ac-DEVD-AFC fluorescence rate | Potency, µM (titrated, usually from 57.5 µM), for inactives: at the highest dose activity change, negative = inhibition, actives largely listed as inhibitors | hit rate 0.02% among 75,000 | AID 889; active means well fitted inhibition curve with a large enough effect in the main read-out, with a control signal flat, not every such curve was filed as active; inconclusive means small, poorly fitted or top-dose-only effect, or a change in a side signal; further: % of control where 0% means no effect
p53ts 32C tox = p53ts cell cytotoxicity, permissive temperature | H1299-p53A138V at 32C, ATP luminescence viability, 24 h | Potency, µM (series often up to 46.1 µM), for the others: top-dose activity change, negative = cytotoxicity, hits mostly cytotoxic | hit rate 0.93% among 130,000;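 further: 0% = DMSO and -100% = full killing by reference compound; nearly all actives have a fitted effect of over 55% in size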
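Cells: H1299 p53ts (A138V), 600/well, pre-incubated 16–30 h at 37C. Cpd up to 46 uM, 24 h, 32C. Readout: ATPlite luminescence, 20 min RT. Normalization: DMSO vs tamoxifen 100 uM. AC50 by Hill equation.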
The depositor's hits bear a star; ? = inconclusive; nt = no result given; [ ] = another dose, or the depositor's remark. Unless noted, the call rests on the fitted dose curve; in most records, active means well fitted curve in the direction sought with a large enough effect; inconclusive means small, poorly fitted or top-dose-only effect, or another doubt; inactive means no such curve, though single readings can be large; an effect the other way counts as inactive or inconclusive. Potency means the concentration at half of the fitted maximal effect.

SMILES	IkB sig inh	Caspase-1 inhib	p53ts 39C tox	Luciferase inh	Caspase-7 inhib	p53ts 32C tox
CC(=O)c1c(C)[nH]c(C(=O)Nc2ccc3c(c2)OCCO3)c1C	5.2%	0.8%	?	12.6µM*	-0.1%	?
CN(C)S(=O)(=O)c1ccc(NC(=O)c2ccccn2)cc1	2.1%	2.4%	10µM*	?	0.8%	12.6µM*
COc1cc(OC)cc(C(=O)Nc2cc(-c3nc4ccccc4s3)ccc2OC)c1	2.4%	nt	-4.9%	nt	nt	-9.7%
CCCN(CCC)C(=O)CSc1nc2sc3c(c2c(=O)n1-c1ccccc1)CCN(C(C)=O)C3	4.7%	nt	7.9%	nt	nt	26.6%
CCOC(=O)CSc1nc(-c2ccc3c(c2)OCO3)ccc1C#N	nt	nt	nt	3.98µM*	nt	nt
Cc1cc(-c2ccc(N3C(=O)CCC3=O)c(C)c2)ccc1N1C(=O)CCC1=O	0.4%	-2.0%	-3.6%	15.8µM*	-0.1%	?
Clc1ccc(-c2nnc(NC3=NCCCCC3)o2)cc1	?	-3.2%	12.6µM*	2.51µM*	0.2%	12.6µM*
Cc1cc(C(=O)CN2C(=O)c3ccccc3S2(=O)=O)c(C)n1-c1ccccc1	?	-0.6%	7.94µM*	7.94µM*	-0.9%	12.6µM*
Cc1ccc(-c2cc(C(=O)N3CCCC3)no2)cc1	?	3.0%	7.94µM*	3.98µM*	-0.6%	7.94µM*
CCOC(=O)CNC(=O)CSc1nc(C)cc(C)c1C#N	0.8%	-1.1%	-4.3%	4.0%	0.3%	3.5%
CS(=O)(=O)c1ncc(Cl)c(C(=O)N(Cc2ccc(Cl)cc2)Cc2ccco2)n1	?	nt	3.16µM*	nt	nt	28.2µM*
Cc1ccc(-n2c(=O)c3ccc(C(=O)NCc4ccccc4Cl)cc3n(Cc3ccccc3F)c2=O)cc1	-0.6%	nt	32.0%	nt	nt	6.2%
COc1ccc(-c2cc(C(=O)NCc3ccc(F)cc3)c3c(-c4ccc(F)cc4)[nH]nc3n2)cc1OC	?	nt	12.6µM*	nt	nt	?
Cc1cc(C)c(Cn2c(C(O)c3ccccc3)nc3ccccc32)c(C)c1 (configuration not stated)	?	nt	3.16µM*	nt	nt	-15.6%
CNc1nc(-c2ccc(Cl)cc2)cs1	0.9%	1.1%	-18.5%	10µM*	-1.2%	-22.6%
CC1CCCCC1NC(=O)Cn1c(CN2CCCCC2)nc2ccccc2c1=O (configuration not stated)	1.3%	-3.5%	-5.4%	0.5%	-4.3%	0.2%
O=C(OCC(=O)N1c2ccccc2Sc2ccccc21)C1CC(=O)N(Cc2ccco2)C1 (configuration not stated)	0.6%	-4.5%	-6.4%	0.6%	-0.2%	-1.4%
Cc1cc(N)c2ccccc2[n+]1CCCCCCCCCCCCCC[n+]1c(C)cc(N)c2ccccc21	?	5.9%	12.6µM*	-1.2%	-3.2%	?
COc1cccc(OCc2nc3ccccc3[nH]2)c1	?	1.1%	?	12.6µM*	-1.5%	15.8µM*
Oc1c(C(c2ccccc2F)N2CCCC2)sc2nc(-c3ccco3)nn12 (configuration not stated)	-1.6%	nt	4.3%	nt	nt	0.0%
Cc1cc(C)c2c(=O)n(CC(=O)NCCCN3CCN(c4ccccc4F)CC3)sc2n1	?	-3.3%	7.2%	12.6µM*	-1.2%	-14.4%
Cc1noc(C(=O)Nc2ccc3c(c2)OCO3)c1Cl	4.9%	-2.3%	-26.4%	12.6µM*	-3.9%	?
COc1ccc(NC(=O)c2ccco2)cc1NC(=O)c1ccc(C)c(C)c1	-2.6%	nt	-29.1%	nt	nt	-14.7%
CC(=O)OC1CC(O)C(C)(C)C2CC(OC(C)=O)[C@]3(C)C(CC[C@@]4(C)C(c5ccoc5)OC(=O)C5OC534)[C@]12C (some centres not stated)	nt	0.9%	14.1%	nt	2.1%	4.9%
COc1cc(CNC(=O)c2ccc(NC(=O)N3CCCCc4ccccc43)cc2)cc(OC)c1OC	?	nt	2.8%	nt	nt	7.3%
Cn1nnnc1SCc1ccc(C(=O)Nc2nccs2)cc1	-1.0%	nt	5.01µM*	1µM*	?	?
CCCSc1oc(-c2cccs2)nc1S(=O)(=O)c1ccc(C)cc1	?	nt	1.4%	nt	nt	1.5%
FC(F)(F)c1cc(CO[C@H]2CCCN[C@H]2c2ccccc2)cc(C(F)(F)F)c1	?	1.6%	12.6µM*	-2.3%	-0.7%	?
